Source: PubChem BioAssay (National Center for Advancing Translational Sciences (NCATS))
FLuc modulator – counter-screen for miR-21 project: firefly luciferase inhibitors or activators | Potency, µM (series often up to 57.5 µM), for inactives: top-dose activity change, negative = inhibition, most hits filed as inhibitors | P08659 | purified FLuc, Km substrates, luminescence inhibition | 360,000 tested, 6.9% active;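 note: plate controls were vehicle for no effect and reference inhibitor for full effect; nearly all actives have a fitted effect of over 55% in size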
Target sequence (P08659 whole entry, looked up): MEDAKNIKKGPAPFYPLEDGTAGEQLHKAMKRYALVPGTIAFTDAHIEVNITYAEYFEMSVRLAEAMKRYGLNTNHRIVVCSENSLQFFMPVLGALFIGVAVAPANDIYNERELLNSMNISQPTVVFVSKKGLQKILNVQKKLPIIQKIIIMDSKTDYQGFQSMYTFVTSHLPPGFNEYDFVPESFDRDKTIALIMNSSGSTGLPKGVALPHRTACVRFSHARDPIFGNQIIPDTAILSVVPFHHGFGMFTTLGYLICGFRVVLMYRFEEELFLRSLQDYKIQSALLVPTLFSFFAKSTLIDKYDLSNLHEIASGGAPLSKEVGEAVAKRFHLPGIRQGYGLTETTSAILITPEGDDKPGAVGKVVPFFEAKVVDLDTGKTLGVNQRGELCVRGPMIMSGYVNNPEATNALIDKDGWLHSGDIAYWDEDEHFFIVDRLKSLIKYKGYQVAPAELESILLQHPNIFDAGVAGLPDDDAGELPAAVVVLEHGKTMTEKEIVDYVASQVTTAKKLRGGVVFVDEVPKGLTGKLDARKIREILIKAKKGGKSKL
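Purified P. pyralis luciferase, 10 nM final, with Km-level 10 uM D-luciferin and 10 uM ATP in 50 mM Tris acetate pH 7.5, 10 mM Mg acetate, 0.01% Tween-20, 0.05% BSA; 6-point qHTS titration about 60 µM downward; luminescence read.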
ELG1 genotoxic – genotoxicity induction in ELG1-luciferase HEK293T cells; 330,000 tested, 1.3% active; AID 504466; HEK293T ELG1-luciferase reporter, luminescence, 16 h; Potency, µM (titrated, usually from 46 µM), without a hit: at the highest dose activity change, positive = activation, hits mostly activators; note: % of control where 0% means no effect; nearly all actives have a fitted effect of over 60% in size
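ELG1-luciferase HEK293T cells, 2,000/well; compound pinned in; 16 hr, 37 °C, 5% CO2; ONE-Glo, 30 min RT; luminescence on CCD imager.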
SMN2 splice enh – SMN2 splice variant enhancement; HEK293 SMN2-luciferase splicing reporter, luminescence, 30-36 h; Potency, µM (highest dose often 46.1 µM), for inactives: at the top dose activity change, positive = activation, actives largely listed as activators; 210,000 tested, 2.8% active; AID 1458; note: % of control where 0% means no effect; nearly all actives have a fitted effect of over 55% in size
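qHTS luciferase splicing reporter: luminescence rises when SMN2 exon 7 is included in transfected HEK293 cells. Compound exposure lasted 30-36 h at 37C, with 4.5 mM final sodium butyrate as control, followed by a ONE-Glo read.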
KinaseGlo FLuc – counter-screen: inhibitors of Kinase-Glo firefly luciferase; Kinase-Glo luciferase, ATP luminescence, 8 min; Potency, µM (highest dose often 38.3 µM), inactives show top-dose activity change, negative = inhibition, actives largely listed as inhibitors; 200,000 tested, 0.28% active; AID 1379; Q27757; note: % is set by controls: 0 for no effect and ±100 for the full control effect; nearly all actives have a fitted effect of over 60% in size
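Kinase-Glo luciferase light output from ATP and luciferin was measured with 10 uM ATP, within the enzyme's linear range. Buffer: 50 mM imidazole pH 7.2, 50 mM KCl, 7 mM MgCl2, 0.01% Tween 20, 0.05% BSA; luminescence read after 8 min at ambient temperature.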
NPC1 promoter act – activates the NPC1 promoter | Huh7 NPC1 promoter luciferase reporter, 24 h | Potency, µM (highest dose often 9.22 µM), without a hit: at the top dose activation, actives largely listed as activators | 320,000 tested, 2.4% active; note: % of control where 0% means no effect; nearly all actives have a fitted effect of over 60% in size
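Huh7 reporter cells (NPC1 promoter driving luciferase) are dosed with compound for 24 h at 37 °C, 5% CO2; luciferase detection reagent is then added and luminescence measured after 10 min at ambient temperature.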
Rab9 prom act – Rab9 promoter activation; Huh7 Rab9 promoter-luciferase reporter, luminescence, 24 h; 320,000 tested, 2.8% active; Potency, µM (series often up to 9.22 µM), for the others: at the top dose activation, negative = inhibition, actives largely listed as activators; note: % of control where 0% means no effect; nearly all actives have a fitted effect of over 60% in size
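Huh7 cells stably carrying Rab9 promoter–luciferase reporter, plated 1500 cells/well, compound added after 2 h and incubated 24 h at 37 °C; luciferase luminescence then read after 10 min with detection reagent.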
Numbers without * were called inactive; ? = inconclusive; nt = no result shown; [ ] = remark or other dose. A selection: hits, their analogues and other compounds. The true share with any hit is near 7.5%. Calls come from the whole dose curve; as a rule, active = well fitted curve in the direction sought with a large enough effect; inconclusive = small, poorly fitted or top-dose-only effect, or another doubt; inactive = no such curve, though single readings can be large; an effect the other way counts as inactive or inconclusive. Potency is the fitted concentration of half-maximal effect.

SMILES	FLuc modulator	ELG1 genotoxic	SMN2 splice enh	KinaseGlo FLuc	NPC1 promoter act	Rab9 prom act
Cc1cc(C(=O)Nc2nc3ccc(Cl)cc3s2)nn1C	2.1µM*	?	nt	nt	1.4µM*	0.63µM*
COc1ccccc1NC(=O)c1ccccc1NC(=O)c1cccs1	19µM*	2%	nt	nt	-3%	0%
N/C(Cc1ccc(Cl)cc1Cl)=N\OC(=O)Cc1cccs1	5.4µM*	12%	15%	-3%	10%	-3%
Cc1ccc(C(=O)Nc2ccccc2C(=O)NC(Cc2c[nH]c3ccccc23)C(=O)O)cc1 (configuration not stated)	11µM*	9%	23%	0%	11%	21%
O=C(CCNC(=O)c1ccc(Br)cc1)NCCCN1CCCC1=O	3%	2%	nt	nt	0%	-3%
Cn1cccc1C(=O)NC(=O)COC(=O)c1cc(S(=O)(=O)N2CCCCC2)ccc1Cl	-6%	2%	nt	nt	-4%	-2%
CN(C)Cc1ccccc1-c1nccc(NCc2cccs2)n1	nt	nt	-1%	-2%	nt	nt
CCOc1ccc(NCC(=O)N/N=C/C=C/c2ccccc2)cc1	13µM*	3%	-4%	5%	2%	-3%
O=C(Nc1ccc(-c2nnc3n2CCCCC3)cc1)c1ccco1	0%	2%	8%	0%	-2%	2%
COc1ccc(/C=N/NC(=O)c2ccccc2Cl)cc1CSc1nc2ccccc2s1	-1%	?	-43%	1%	-17%	2%
Cc1cccc(NC(=O)CSc2nc3c([nH]c4ccccc43)c(=O)n2-c2ccc(F)cc2)c1C	-1%	nt	nt	nt	nt	nt
CS(=O)(=O)c1ccc2nc(NC(=O)c3ccc(NS(=O)(=O)c4ccc(F)c(F)c4)cc3)sc2c1	?	-7%	nt	nt	8%	-2%
Cn1ncc(Br)c1C(=O)OCC(=O)Nc1nc(-c2ccccc2)cs1	-6%	1%	14µM*	-6%	22%	-1%
CCC(C(=O)OCC(=O)N1C(C)CCCC1C)c1ccccc1 (configuration not stated)	-2%	0%	nt	nt	-10%	-5%[1.84 µM]
Cc1nn(-c2ccc(N3CCCCC3)nn2)c(C)c1CCC(=O)Nc1cccc(F)c1	4.8µM*	?	nt	nt	2.8µM*	4µM*
CCN(C(=O)COC(=O)/C(C#N)=C/c1ccc(N(C)C)cc1)C1CCS(=O)(=O)C1 (configuration not stated)	nt	13%	nt	nt	nt	nt
O=C(NCc1ccc2c(c1)CCO2)Nc1ccccc1	15µM*	?	nt	nt	3.5µM*	3.2µM*
O=C(CSc1ccc(-c2cccc([N+](=O)[O-])c2)nn1)N1CCCC1	-9%	8%	-6%	-5%	1%	14%
Fc1cccc(Cl)c1/C=N/Nc1ccccn1	-6%	13%	?	-2%	12%	0%
O=C(NCc1ccccc1)c1ccc(CSc2nc3cccnc3n2Cc2ccccc2F)cc1	-14%	nt	nt	nt	nt	nt
CC(=O)Oc1ccc(C(=O)Nc2ccccc2C(=O)Nc2cccc(C(=O)O)c2)cc1	4.3µM*	12%	nt	nt	0%	1%
CC(=O)Nc1sc(NC(=O)c2ccccc2)nc1-c1cccs1	-17%	0%	1%	1%	-1%	-6%
Nn1c(SCC(=O)Nc2ccc3c(c2)OCCO3)nncc1=O	21µM*	0%	nt	nt	-1%	16%
Cc1ccc(C(=O)O/N=C(\N)Cc2cccs2)cc1[N+](=O)[O-]	0%	?	nt	nt	2.2µM*	3.2µM*
NC(=O)c1c(NC(=O)c2cccs2)sc2c1CCCCCC2	4.8µM*	6%	?	-1%	?	3.2µM*
SMILES	FLuc modulator	ELG1 genotoxic	SMN2 splice enh	KinaseGlo FLuc	NPC1 promoter act	Rab9 prom act
COc1cc([N+](=O)[O-])ccc1NC(=O)COC(=O)C=C(C)C	3%	0%	10%	0%	0%	3%
Cc1ccsc1C(=O)Nc1ccccc1N1CCOCC1	19µM*	-2%	6%	-6%	6%	-6%
Cc1ccc2oc(C(=O)Nc3nnc(C)s3)c(C)c2c1	1.7µM*	5.8µM*	16µM*	-5%	3.2µM*	1.4µM*
O=C(Nc1ccccc1Br)c1ccc(N2CCCC2=O)cc1	15µM*	?	nt	nt	?	2.5µM*
C=CCn1c(SCC(=O)OCC)nc(C(F)(F)F)cc1=O	-2%	-2%	2%	-1%	-1%	4%
Cc1ccc(O)c(CNc2cnc3ccccc3c2)c1	?	12%	nt	nt	25%	2%
CC(C)c1ccc2nc(NC(=O)C3CC3)sc2c1	7.6µM*	?	nt	nt	1.6µM*	1.6µM*
CC(=O)Nc1ccc2oc(-c3ccccc3Br)nc2c1	2.4µM*	1.8µM*	11µM*	-10%	0.89µM*	0.45µM*
CCCc1cnc2c(c1SCC(=O)N(C)c1ccccc1)c(=O)n(C)c(=O)n2C	-8%	nt	nt	nt	nt	nt
Cc1ccc(C(=O)NC2CCCCCCC2)c(Cl)c1	0.76µM*	1.5µM*	nt	nt	0.32µM*	0.32µM*
Cn1c(C(=O)Nc2ccc3c(c2)OCCO3)cc2sccc21	1.1µM*	2.1µM*	7.1µM*	-15%	1.3µM*	1.1µM*
Cc1ccc(OCCOc2cccc(Br)c2)c([N+](=O)[O-])n1	?	?	18µM*	-1%	?	?
c1ccc2oc(-c3ccc4nc[nH]c4c3)nc2c1	3.4µM*	21µM*	13µM*	-8%	2.5µM*	1.6µM*
COc1cccc(-c2nc(CS(=O)(=O)c3ccccc3)no2)c1	12µM*	?	11µM*	0%	2.8µM*	3.2µM*
COc1ccccc1-c1nnc(SCC(=O)O)n1-c1ccccc1	?	-1%	-6%	-3%	0%	-7%
Cc1cc(O)c(/C=N/Nc2ccc(Cl)cc2)c(=O)o1	2.7µM*	10%	-21%	-5%	20%	15%
COc1cccc(-n2c(SCC(=O)c3ccc(Cl)cc3)nc3c([nH]c4ccccc43)c2=O)c1	-3%	nt	nt	nt	nt	nt
CCOc1ccc(-n2c(C)nc(O)c2N=Nc2ccccc2)cc1	-17%	5%	nt	nt	5%	7%
CC1(C)S[C@@H]2[C@H](NC(=O)C(NC(=O)N3CCNC3=O)c3ccccc3)C(=O)N2[C@H]1C(=O)O (some centres not stated)	0%	2%	nt	nt	-4%	0%
Cc1cc(C(=O)Nc2ccc3ccccc3c2)c(C)o1	1.3µM*	0.65µM*	nt	nt	1.4µM*	3.5µM*
O=C(OCc1csc(-c2ccccc2)n1)c1ccc(O)cc1	19µM*	?	21%	-2%	17%	?
CC(C)(C)c1ccc(-c2nnc(SCC(=O)c3ccc4c(c3)OCCO4)o2)cc1	24µM*	-3%	-40%	-2%	-2%	-17%
COc1ccc(-c2nc3c(Br)c(N)c(Br)cc3o2)cc1	1.3µM*	3%	-18%	5%	3.2µM*	?
CCN1CCN(C(=O)CSc2cc(=O)n(CC)c3ccccc23)CC1	-2%	21µM*	24%	-2%	0%	-1%
